In PubChem BioAssay (NCI) one finds growth data, which are given here for seven compounds.

Holding throughout (test): NCI-60 one-dose screen, 48 h (100 = growth as untreated, 0 = no growth, -100 = all killed)
One assay concerns NCI-H226 lung. The settings on record: 10 µM.
The next assay has as its system NCI-H322M lung. The settings on record: 10 µM.
Another assay deals with HOP-62 NSCLC. The settings on record: 10 µM.
The subject of a further assay is NCI-H460 lung. The settings on record: 10 µM.
The test system of another assay is HOP-92 NSCLC. The settings on record: 10 µM.
For the next assay, the system named is NCI-H522 lung. The settings on record: 10 µM.
The next assay concerns A549/ATCC NSCLC. The settings on record: 10 µM.
In the next assay the test system is COLO 205 colon. The settings on record: 10 µM.
For a further assay, the system named is SF-268 CNS. The settings on record: 10 µM.
The subject of another assay is SF-295 CNS. The settings on record: 10 µM.
Another assay relates to SF-539 CNS. The settings on record: 10 µM.
In the next assay the test system is M14 melanoma. The settings on record: 10 µM.
The test system of another assay is HCT-15 colon. The settings on record: 10 µM.
For another assay, the system named is SNB-75 CNS. The settings on record: 10 µM.
The subject of another assay is SNB-19 CNS. The settings on record: 10 µM.
A further assay deals with U251 CNS. The settings on record: 10 µM.
A further assay relates to PC-3 prostate. The settings on record: 10 µM.
The next assay deals with SK-MEL-5 melanoma. The settings on record: 10 µM.
Another assay concerns UACC-62 melanoma. The settings on record: 10 µM.
A further assay deals with MDA-MB-468 breast. The settings on record: 10 µM unless noted.

The panel holds about 83,000 compounds, 20% with a hit somewhere; the sample as a whole holds those more often.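 Step 1: grow cells in 96-well plates. Step 2: add test compound at a single concentration. Step 3: incubate 48 h. Step 4: record percent growth.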 A number with no mark means an inactive call. The source made the active and inactive calls. The calls were made as follows: active = growth percent below 10; inactive = the rest.

Regarding `O=C(c1ccccc1)c1ccc2nc(-c3ccccc3Br)[nH]c2c1`, the growth in the assay on NCI-H226 lung is -27.8% (active); with NCI-H322M lung it was -96.2% (active); with HOP-62 NSCLC it was -46.6% (active); in the assay on NCI-H460 lung, -22.4% (active); with HOP-92 NSCLC, -90.6% (active); with NCI-H522 lung, -74.9% (active). The growth with A549/ATCC NSCLC was -57.9% (active); in the assay with COLO 205 colon, -75.5% (active); with SF-268 CNS it was -2.6% (active); in the assay with SF-295 CNS it was 11.2%; in the assay on SF-539 CNS, -96.1% (active); in the assay with M14 melanoma it was -70.1% (active). In addition, the growth was -37.7% (active) in the assay with HCT-15 colon; -41.9% (active) in the assay with SNB-75 CNS; 4.77% (active) in the assay on SNB-19 CNS; -94.7% (active) in the assay with U251 CNS; -19.4% (active) in the assay with PC-3 prostate; -97.6% (active) with SK-MEL-5 melanoma. Further, the growth was -47.5% (active) in the assay with UACC-62 melanoma and -57.2% (active) in the assay with MDA-MB-468 breast.

On to `O=C(CN1CCN(c2ncnc3c2cnn3-c2ccccc2)CC1)Nc1ccc(Cl)cc1`, for which the growth is 67.5% with NCI-H226 lung; 78.9% with NCI-H322M lung; 85.7% with HOP-62 NSCLC; 53.3% in the assay on NCI-H460 lung; 69.8% in the assay on HOP-92 NSCLC; -83.1% (active) with NCI-H522 lung. In addition, the growth was 67% with A549/ATCC NSCLC; 56.7% in the assay with COLO 205 colon; 44.3% in the assay on SF-268 CNS; 80.3% with SF-295 CNS; 76.1% in the assay on SF-539 CNS; 59.4% in the assay on M14 melanoma. Also, the growth in the assay on HCT-15 colon was 45%; with SNB-75 CNS, 69.7%; in the assay with SNB-19 CNS it was 66.5%; with U251 CNS, 66.7%; in the assay with PC-3 prostate, 38.8%; with SK-MEL-5 melanoma, 0.35% (active). In addition, the figures for the growth in the assay on UACC-62 melanoma and with MDA-MB-468 breast were 45.3% and 42.5%, respectively.

Consider `C#C[C@]1(O)CC[C@H]2[C@@H]3CC=C4c5sc(Nc6ccc(C(F)(F)F)cn6)nc5CC[C@]4(C)[C@H]3CC[C@@]21C`, for which the growth in the assay with NCI-H226 lung is 16.2%; with NCI-H322M lung, 13.7%; in the assay on HOP-62 NSCLC, 10.9%; in the assay with NCI-H460 lung it was -35.8% (active); with HOP-92 NSCLC, -7.64% (active); in the assay with NCI-H522 lung, -51.1% (active). In addition, the growth in the assay on A549/ATCC NSCLC was 7.15% (active); in the assay on COLO 205 colon, -87% (active); in the assay on SF-268 CNS, 23.2%; in the assay with SF-295 CNS, -68.8% (active); in the assay with SF-539 CNS, -45.3% (active); in the assay with M14 melanoma, -21.4% (active). The growth with HCT-15 colon is -34.8% (active); in the assay on SNB-75 CNS, 28.5%; in the assay with SNB-19 CNS, 8.33% (active); in the assay on U251 CNS it was -82.9% (active); with PC-3 prostate, 1.89% (active); in the assay on SK-MEL-5 melanoma, -97.1% (active). In addition, the growth is -45.9% (active) in the assay with UACC-62 melanoma and 4.25% (active) with MDA-MB-468 breast.

With `Nc1nnc(-c2c[nH]c3ncc(Br)cc23)c(-c2c[nH]c3ccc(Br)cc23)n1`, the growth in the assay on NCI-H226 lung was 35.8%; in the assay on NCI-H322M lung, 63%; with HOP-62 NSCLC it was 44.5%; in the assay on NCI-H460 lung, 26.5%; in the assay with HOP-92 NSCLC, 28.4%; in the assay on NCI-H522 lung it was 21.9%. Moreover, the growth in the assay on A549/ATCC NSCLC was 48.7%; with COLO 205 colon, 0.336% (active); in the assay on SF-268 CNS it was 46%; with SF-295 CNS, 44.7%; with SF-539 CNS, 19.9%; in the assay with M14 melanoma, 34.5%. Also, the growth is 31.7% in the assay with HCT-15 colon; 43.4% in the assay on SNB-75 CNS; 46.7% in the assay with SNB-19 CNS; 38.3% in the assay with U251 CNS; 26.6% in the assay with PC-3 prostate; 9.81% (active) with SK-MEL-5 melanoma. The growth with UACC-62 melanoma is 24.4%; in the assay on MDA-MB-468 breast, 8.52% (active).

Take `COc1ccc(OC)c(-n2cc(C#N)c(N)c2C(=O)c2ccc(Cl)cc2Cl)c1`: the growth with NCI-H226 lung was 51.3%; with NCI-H322M lung, 76.8%; in the assay on HOP-62 NSCLC it was 49.3%; with NCI-H460 lung it was 32.9%; with HOP-92 NSCLC, 91.6%; in the assay with NCI-H522 lung, 7.18% (active). Moreover, the growth in the assay on A549/ATCC NSCLC is 51.9%; with COLO 205 colon, 32.6%; in the assay with SF-268 CNS, 56.2%; with SF-295 CNS, 28.4%; with SF-539 CNS, 25.6%; in the assay on M14 melanoma, 23.5%. Moreover, the growth with HCT-15 colon is 21.6%; in the assay on SNB-75 CNS it was -7.62% (active); with SNB-19 CNS, 45.5%; with U251 CNS it was 24.6%; in the assay with PC-3 prostate it was 37.8%; in the assay with SK-MEL-5 melanoma, 54.2%. The results for the growth in the assay with UACC-62 melanoma and in the assay with MDA-MB-468 breast were 30.5% and 19.8%, respectively.

Regarding `O=C(c1ccc(Cl)cc1)C(c1c[nH]c2ccccc12)c1c[nH]c2ccccc12`, the growth was -50.8% (active) with NCI-H226 lung; 38.1% with NCI-H322M lung; 16% in the assay with HOP-62 NSCLC; -53.5% (active) in the assay with NCI-H460 lung; -15.7% (active) in the assay with HOP-92 NSCLC; -82.6% (active) in the assay on NCI-H522 lung. Besides, the growth in the assay on A549/ATCC NSCLC was 4.91% (active); with COLO 205 colon, -87.9% (active); in the assay on SF-268 CNS it was 9.45% (active); in the assay with SF-295 CNS, 14.5%; in the assay on SF-539 CNS it was -94.2% (active); with M14 melanoma, -71% (active). The growth with HCT-15 colon was -63.9% (active); with SNB-75 CNS, 31.9%; in the assay with SNB-19 CNS, 22.4%; in the assay with U251 CNS, -89.1% (active); in the assay with PC-3 prostate, -33.2% (active); in the assay on SK-MEL-5 melanoma, -58.3% (active). The growth in the assay on UACC-62 melanoma was -53.4% (active); in the assay on MDA-MB-468 breast it was -71.1% (active).

As to `COc1cc2oc(-c3cccc(C(=O)Nc4ccc(Cl)cc4)c3)cc(=O)c2c(OCCNC(=O)[C@@H](N)CO)c1OC`, the growth was 95.1% with NCI-H226 lung; 55.3% with NCI-H322M lung; 87.6% in the assay on HOP-62 NSCLC; 40.2% in the assay on NCI-H460 lung; -2.3% (active) in the assay on HOP-92 NSCLC; -27.9% (active) with NCI-H522 lung. The growth in the assay on A549/ATCC NSCLC was 102%; in the assay on COLO 205 colon, 40.9%; in the assay on SF-268 CNS, 69.9%; in the assay on SF-295 CNS, 99.4%; in the assay on SF-539 CNS, 23.9%; in the assay on M14 melanoma, -81.8% (active). Also, the growth in the assay with HCT-15 colon was 83%; in the assay with SNB-75 CNS it was 121%; with SNB-19 CNS, 25%; in the assay on U251 CNS, -82.6% (active); in the assay with PC-3 prostate it was 48.3%; in the assay with SK-MEL-5 melanoma, -81.9% (active). The growth with UACC-62 melanoma was 38.8%; in the assay with MDA-MB-468 breast, -85.6% (active).
